The text below walks through data of PubChem BioAssay AID652054 (National Center for Advancing Translational Sciences (NCATS), 2013).

Molecules are shown by their SMILES. The campaign covered roughly 360,000 compounds. About 9,100 (2.5%) were called active. About 4% were inconclusive and are not listed. This is one part of a sample in which actives are shown more often than they occur. A number with no mark means an inactive call. Cut-off read from the data, not from the text of the source: active = max response below about -50%; inconclusive = no clear call, values can overlap the other calls; inactive = above that.
% is set by controls: 0 for no effect and ±100 for the full control effect.

Sequence of D(3) dopamine receptor (Homo sapiens) (P35462 whole entry, looked up): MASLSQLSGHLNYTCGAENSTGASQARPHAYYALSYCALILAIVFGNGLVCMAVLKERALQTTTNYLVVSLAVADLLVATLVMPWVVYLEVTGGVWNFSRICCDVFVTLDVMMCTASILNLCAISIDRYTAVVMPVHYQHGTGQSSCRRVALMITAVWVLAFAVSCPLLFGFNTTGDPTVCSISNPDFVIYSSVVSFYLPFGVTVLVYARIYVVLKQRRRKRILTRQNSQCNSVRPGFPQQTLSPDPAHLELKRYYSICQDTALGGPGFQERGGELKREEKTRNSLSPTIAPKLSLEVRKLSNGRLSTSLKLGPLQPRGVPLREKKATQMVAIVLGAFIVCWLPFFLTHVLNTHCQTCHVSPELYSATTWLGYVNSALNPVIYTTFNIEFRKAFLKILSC

The target in this assay is D(3) dopamine receptor (Homo sapiens) (UniProt P35462). Briefly: qHTS of D3 Dopamine Receptor Antagonist: qHTS. To be noted: D3R cells, DiscoveRx beta-arrestin luminescence, antagonist mode; stronger effect = lower value. The method in brief:
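Cells plated overnight at 1500 cells/well, then exposed to library compounds with dopamine controls for 90 minutes at 37 degrees C. DiscoveRx reagent added for 30–60 minutes at room temperature; luminescence read, quantitative HTS format.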
On to `OCCC1CN(Cc2ccc(Oc3ncccn3)cc2)CCN1CCc1ccccc1` (centres undefined), for which the max response, negative = inhibition is -10.3%. Turning to `Cn1c(-c2ccc(F)cc2)cnc1SCC(=O)NCc1ccco1`, the max response, negative = inhibition is -51.9% (active). The same measure for `O=C(NCc1ccc(F)cc1F)[C@@H]1CCCN1C(=O)[C@@H]1CCCN1C(=O)c1cccc(Cl)c1`: -16.8%; for `O=C(Nc1ccc(F)cc1)C(CCc1ccccc1)N1CCN(CC(=O)N2CCCC2)CC1` (centres undefined): -21.4%; for `CN1CCN(CCC(=O)N/N=C/C=C2\N(C)c3ccccc3C2(C)C)CC1`: -23.3%. For `CN1/C(=C\C=C2\N=C(c3ccc(F)cc3)OC2=O)C(C)(C)c2ccccc21`, the max response, negative = inhibition was -63.7% (active). For the molecule `CCOC(=O)c1c(S(=O)(=O)Nc2cccc(Cl)c2)c(C)n(C)c1C`, the max response, negative = inhibition is -8.27%. As for `CCOC(=O)c1[nH]c2ccc(OC)cc2c1NC(=O)CCN1CCN(Cc2ccccc2)CC1`, the max response, negative = inhibition was -54.8% (active).

As for `COc1cc2c(cc1O)C(SC)=NC(C)(C)C2`, the max response, negative = inhibition was -89.4% (active). The same measure for `CCOC(=O)c1ccn(S(=O)(=O)c2ccc(C)cc2)c1-c1ccccc1`: -20.6%; for `O=C(Nc1ccc(F)cc1)c1ccc(S(=O)(=O)NCc2cccnc2)cc1`: 8.92%; for `O=C(c1ncn2c1c(=O)[nH]c1ccccc12)N1CCc2ccccc2C1`: 1.07%. The same measure for `COCCCNc1ccn2nc(-c3ccc(CC(C)C)cc3)cc2n1`: 31.5%; for `Cc1ccc2c(c1)C1CN(C)CCC1N2C(=S)Nc1ccc(Cl)cc1Cl` (centres undefined): -8.46%; for `CC(=O)Nc1ccc(C=Cc2ccc([N+](=O)[O-])cc2)cc1`: -0.898%. As to `CCCCOCCCNC(=O)C[C@@H]1C[C@@]2(C(=O)OCC)CCCC=C2N(CCC2=CCCCC2)C1=O`, the max response, negative = inhibition was 2.81%. Under `Cn1c(Cc2cccc3ccccc23)nnc1SCC(=O)N1CCN(c2cccc(Cl)c2)CC1` stands 0%; under `COc1ccc(-c2cnc3c(c2)C(=O)N([C@H](C)CO)C[C@@H](C)[C@H](CN(C)Cc2ccccc2)O3)cc1`, 14.3%; under `COc1cc(CNCCN(C)C)ccc1OCc1c(F)cccc1Cl`, -51.3% (active).

On to `COc1ccccc1N1CCN(CC(=O)NC(=O)NCc2ccco2)CC1`, for which the max response, negative = inhibition was -22.2%.

For `O=C(NCC(O)c1nc2ccccc2[nH]1)c1ccc(Br)cc1` (centres undefined), the max response, negative = inhibition is -3.7%. Under `COc1cc(C(=O)CCc2ccc3c(c2)OCO3)cc(OC)c1OC` stands -2.22%; under `C/C(=N\NC(=O)Cc1ccc(Cl)cc1)c1ccccn1`, -93.2% (active); under `CC1=C(C(=O)N(C)C)CC(CC(=O)NCCc2ccccn2)C(=O)N1CCC1=CCCCC1` (centres undefined), -22.1%. For `COCCNc1ncnc2c1ncn2[C@H]1CN(Cc2ccc(OC)cc2)C[C@@H](CO)O1`, the max response, negative = inhibition is 6.87%. The same measure for `Cc1cc2[nH]ncc2cc1NC(=S)NC(=O)c1ccccc1`: -53.9% (active); for `COc1ccc(CN2C(=O)C(CC(=O)NCCCCc3ccccc3)CC(C(=O)N3CCOCC3)=C2C)cc1` (centres undefined): 17.9%; for `CC(C)Nc1nc(N(c2ccccc2)c2ccccc2)nc(-n2ccnc2)n1`: 16.7%. Regarding `CC1(C(=O)NCc2ccccc2)CN(S(C)(=O)=O)CC(=O)N1CC(F)(F)F` (centres undefined), the max response, negative = inhibition was 17.5%. Under `O=C(CCn1c(=O)[nH]c2ccccc2c1=O)NCCCN1CCN(c2cccc(Cl)c2)CC1` stands -71.4% (active); under `CCN(CC)CCN(C(=O)c1ccc2c(c1)CCCC2)c1nc2c(OC)cccc2s1`, -103% (active); under `COc1ccc(/C=C(/NC(=O)c2ccc(C)cc2)c2nc3ccccc3[nH]2)cc1OC`, -65.3% (active). With `O=C(NCc1ccccc1)C1c2ccccc2OCC(=O)N1CCCN1CCOCC1` (centres undefined), the max response, negative = inhibition is 0.216%.

With `NC(c1ccccc1)c1csc(NC(=O)Nc2cccc(C(F)(F)F)c2)n1` (centres undefined), the max response, negative = inhibition was 18.1%. Consider `COc1ccc2[nH]cc(CCN3C(=O)c4ccc(C(=O)O)cc4C3=O)c2c1`, for which the max response, negative = inhibition was 11.7%.

For `COc1ccc(N2CCN(C(=O)c3cccs3)CC2)cc1`, the max response, negative = inhibition was -4.36%. Under `CCCC/C=C/c1cccc2nncn12` stands 11.2%; under `O=C(CCl)Nc1cccc(CP(=O)(c2ccccc2)c2ccccc2)c1`, -12.5%; under `S=c1[nH]nc2c3c4c(sc3ncn12)CCCC4`, -92.7% (active). For the molecule `O=C(NC(=O)c1ccccc1)Nc1ccccc1O`, the max response, negative = inhibition was -13.1%. As for `CC(C)C[C@H]1CN([C@@H](Cc2ccccc2)CN2CCC[C@@H]2CN2C(=O)C(=O)NC[C@@H]2Cc2ccc(O)cc2)C(=O)C(=O)N1CCc1ccccc1`, the max response, negative = inhibition is 7.71%. The same measure for `O=C(Nc1ccccc1)Oc1cccc2cccnc12`: -27.7%; for `Cc1cccc(C)c1NC(=O)CN1CCN(c2ccc(F)cc2)CC1`: -14.3%.

`O=C(OCc1ccccc1)N1CCC2CC1c1cc(N3CCN(S(=O)(=O)c4cc(Cl)cc(Cl)c4)CC3)ccc12` (centres undefined): the max response, negative = inhibition was -1.81%. Turning to `CC(=O)Nc1ccc(C=CC(=O)c2ccc([N+](=O)[O-])cc2)cc1`, the max response, negative = inhibition is 1.23%. `CC(C)(C)CC(=O)Nc1nc(C(N)Cc2ccc(C(F)(F)F)cc2)cs1` (centres undefined): the max response, negative = inhibition is 0%. For the molecule `O=C(c1cccc(Cl)c1)N1CCN(Cc2ccccc2)CC1`, the max response, negative = inhibition is 7.13%.

On to `CC1CCN(CC(O)COc2ccc(C(=O)c3ccccc3)cc2)CC1` (centres undefined), for which the max response, negative = inhibition is 0%. For `COCCN1CCN(C(=O)c2cc(COc3ccc(F)cc3Cl)on2)CC1`, the max response, negative = inhibition was -9.58%. Take `COCCCNC(=O)c1ccc(-c2c(C)noc2C)c2ccoc12`: the max response, negative = inhibition was 0%.

As to `COc1cc(C(O)c2nc(-c3cnn(C)c3)cs2)ccc1F` (centres undefined), the max response, negative = inhibition was -2.22%. Under `COc1ccccc1CNC(=O)CCCN1C(=O)NC2(CCCC2)C1=O` stands -13.5%; under `CCc1nc2c(OCc3ccc(Cl)cc3Cl)cccn2c1N(C)C(=O)C(C)C`, -27.6%. The same measure for `Cc1ccc(S(=O)(=O)N2CCOCC2)cc1NC(=O)c1ccncc1`: -9.56%. Under `CC1(C(=O)NS(=O)(=O)c2cccs2)CCN1C(=O)Cc1ccc(-c2ccccc2)cc1` (centres undefined) stands 15.7%; under `NC(=O)CSc1nnc(NC(=O)c2ccc(Br)o2)s1`, 4.15%. Regarding `CCC1OC(C2CC2)CC2=C1C(=O)OC(C)(C)O2` (centres undefined), the max response, negative = inhibition is 14.7%. Under `CSCCC(c1nnnn1Cc1ccccc1)N1CCN(C/C=C/c2ccccc2)CC1` (centres undefined) stands -87.8% (active); under `O=C(NCc1ccco1)C1(c2ccc(Cl)cc2)CCCC1`, -5.37%; under `CCc1nc2ccc(C(=O)Nc3ccc(OC)c(OC)c3)cn2c1N(C)C(=O)c1cccc(OC)c1`, -28%.

For the molecule `COc1ccccc1CNC(=O)CCn1c(=O)sc2ccccc21`, the max response, negative = inhibition is -166% (active). As for `COc1ccc(S(=O)(=O)N[C@@H]2C=C[C@@H](CC(=O)N3CCc4ccccc4C3)O[C@@H]2CO)cc1`, the max response, negative = inhibition is -0.0851%.

Take `Cc1nc(C(F)(F)F)ccc1C(=O)N1CCC1(C)C(=O)NS(=O)(=O)c1ccc(F)cc1F` (centres undefined): the max response, negative = inhibition is 19.8%. `OCCC#Cc1ccc(N2C(c3ccsc3)=Cc3ccc(F)cc3C2c2c[nH]c3ccccc23)cc1` (centres undefined): the max response, negative = inhibition is -3.75%. In the case of `CC(C)(C)c1ccc(C(=O)N2CCC(C(=O)N3CCCCC3)CC2)cc1`, the max response, negative = inhibition is 7.98%.

With `CSc1ccc(CN2CCC2(C)C(=O)NCc2ccccc2Br)cc1` (centres undefined), the max response, negative = inhibition was 33.4%. On to `COC(=O)c1nc(NC(=O)c2ccccc2)n[nH]1`, for which the max response, negative = inhibition was 24.5%.

For `Cc1ccc(S(=O)(=O)N[C@H]2CCC[C@@H]2O)cc1`, the max response, negative = inhibition was -12.4%. The same measure for `COCCN1C(=O)N[C@@H](CCc2ccccc2)[C@H](C(C)=O)[C@H]1C`: 2.91%; for `CC(=O)c1c(C)[nH]c(C(=O)NCc2ccc(C)cc2)c1C`: -6.75%. Under `Cc1nc2ccc(C(=O)N/N=C/c3ccc(O)cc3)cc2[nH]1` stands -78.1% (active); under `COc1ccc(CNC(=O)C[C@H]2C[C@H](C(=O)N3CCOCC3)[C@@]3(CCC4CCCC4)c4[nH]c5ccc(Cl)cc5c4CCN3C2=O)cc1OC`, -63% (active); under `Cn1ncc([N+](=O)[O-])c1C(=O)Nc1cc(Cl)ccc1Cl`, 0%. Regarding `CCOCCC(=O)Nc1ccc2c(c1)c(=O)n(C)n2-c1ccc2ccccc2c1`, the max response, negative = inhibition is -26.6%.

As for `CCOC(=O)C1CCN(C(=O)c2ccccc2N(C)S(=O)(=O)c2ccccc2)CC1`, the max response, negative = inhibition was -4.73%.

In the case of `COc1ccccc1NC(=S)N1CCN(C(c2ccccc2)c2ccccc2)CC1`, the max response, negative = inhibition is -5.17%. Under `CC(C)(C)c1ccc(C(=O)NNC(=O)Cc2ccccc2)cc1` stands -17.8%; under `COc1cccc(CC2(CO)CCCN(Cc3ccc(OC(F)F)cc3)C2)c1` (centres undefined), 8.8%; under `CC1(C(=O)NS(=O)(=O)Cc2cccc(Cl)c2)CCN1C(=O)Cc1ccccc1` (centres undefined), -2.25%. For the molecule `CC(=O)OCC(C)n1c(=O)c2ccccc2n1C(C)=O` (centres undefined), the max response, negative = inhibition was 0.665%. The same measure for `COc1ccc(-c2cc(C(F)(F)F)nc(S(C)(=O)=O)n2)cc1OC`: -72.7% (active).

As to `COc1cc(=O)[nH]c(=O)n1C(=O)Cc1ccccc1`, the max response, negative = inhibition is -54.3% (active). Under `O=C(Cn1cc(-c2nnnn2-c2ccc(Cl)cc2)c(=O)c2ccccc21)c1ccccc1` stands 36.4%; under `O=C1OCCOC2CCCc3oc(-c4ccccc4)c1c32` (centres undefined), -1.49%. The same measure for `CN1C[C@@H](CO)O[C@@H](n2cnc3c(N4CCN(CCO)CC4)ncnc32)C1`: 2.48%. Under `CSc1nnc(NC(=O)c2nc(S(=O)(=O)Cc3ccc(C)cc3)ncc2Cl)s1` stands -83.3% (active). Consider `CCOC(=O)N1CCN(C(=O)c2ccccc2N(Cc2ccccc2)S(=O)(=O)c2ccc(OC)cc2)CC1`, for which the max response, negative = inhibition was -17.6%. The same measure for `Clc1ccccc1Nc1nc(NCc2cccs2)nc2ccsc12`: 31.9%. The same measure for `COc1ccc(S(=O)(=O)N2CCOCC2)c(C)c1C`: -69.1% (active).
